Assay outcomes: PubChem, The Scripps Research Institute Molecular Screening Center
Only some compounds are listed: those with a hit (about 3.4% of all), similar ones and a draw of the others.
MITF primary – MITF inhibitors, primary screen, biochemical, AlphaScreen, human. Microphthalmia-associated transcription factor (Homo sapiens), O75030. AlphaScreen MITF homodimerization, bead proximity signal. inhibition, % at 2.6 µM. actives 0.91% (n = 650,000); in the data active = inhibition above about 50%;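 also: 0% = vehicle wells with protein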
GPR151 ag – activators of human GPR151, primary screen, cell-based, PathHunter beta-arrestin, luminescence | activation, % at 11.2 µM | actives 1% (n = 650,000) | PathHunter beta-arrestin GPR151 cells | G-protein coupled receptor 151 (Homo sapiens), Q8TDV0; in the data active = activation above about 4.9%;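 also: 0% = median of compound wells and 100% = cells with positive control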
TEAD-YAP inh – TEAD-YAP interaction inhibition, primary screen, TEAD-YAP interaction inhibitor project, luminescence, HEK-TIYL cells; TEAD-Gal4/YAP UAS-luciferase luminescence; inhibition, % at 9.12 µM; actives 1.4% (n = 640,000); in the data active = inhibition above about 32%;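 also: 0% = median of test compound wells and 100% = reference inhibitor wells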
FBW7 activator – FBW7 E3 ligase activators, primary screen, biochemical, AlphaScreen, human; normalized activity (activation), % at 26.1 µM; F-box/WD repeat-containing protein 7 (Homo sapiens), Q969H0; actives 0.13% (n = 650,000); AlphaScreen FBW7–phospho-cyclin E peptide binding, activator screen; in the data active = normalized activity above about 1.9%;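 also: purified mutant Fbw7 with reduced substrate affinity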
Target sequence (Q969H0 whole entry, looked up): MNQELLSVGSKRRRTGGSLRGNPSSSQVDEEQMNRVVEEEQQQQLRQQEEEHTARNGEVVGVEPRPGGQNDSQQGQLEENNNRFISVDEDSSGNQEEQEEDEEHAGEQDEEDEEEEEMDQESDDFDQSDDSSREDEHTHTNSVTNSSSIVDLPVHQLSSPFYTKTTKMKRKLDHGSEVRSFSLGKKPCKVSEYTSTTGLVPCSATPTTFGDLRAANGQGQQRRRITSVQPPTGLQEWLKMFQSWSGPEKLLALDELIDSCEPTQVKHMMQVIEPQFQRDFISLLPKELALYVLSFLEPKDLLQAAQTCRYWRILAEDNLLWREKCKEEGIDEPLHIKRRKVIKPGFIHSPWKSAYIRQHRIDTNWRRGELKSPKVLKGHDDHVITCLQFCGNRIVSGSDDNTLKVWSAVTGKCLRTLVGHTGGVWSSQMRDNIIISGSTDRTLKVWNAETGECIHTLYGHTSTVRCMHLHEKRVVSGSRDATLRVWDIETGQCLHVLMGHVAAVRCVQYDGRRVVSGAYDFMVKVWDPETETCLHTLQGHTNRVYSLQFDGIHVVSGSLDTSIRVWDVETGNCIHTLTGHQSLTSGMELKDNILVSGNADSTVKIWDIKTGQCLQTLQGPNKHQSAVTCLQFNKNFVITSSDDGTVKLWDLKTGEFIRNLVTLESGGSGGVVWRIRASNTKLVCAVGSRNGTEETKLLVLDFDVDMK
Numbers without * were called inactive.

SMILES	MITF primary	GPR151 ag	TEAD-YAP inh	FBW7 activator
COc1cc(NS(=O)(=O)c2ccc(NC(C)=O)cc2)c(OC)cc1Cl	6.0	0.0	52.4*	-0.1
COc1ccccc1CCNC(=O)c1ccc2c(c1)CC(c1nc3ccc(-c4ccnc(N)n4)cc3[nH]1)CO2 (stereo not drawn)	-7.3	-0.6	28.8	3.0*
CCCNc1nc(Nc2ccncn2)nc2c1ncn2-c1ccsc1	15.8	-1.6	23.6	0.1
Cc1c(N)cccc1-c1nc2ccccc2s1	0.4	-2.1	35.3*	-0.2
COc1cc(N/N=C/c2ccccc2[N+](=O)[O-])ncn1	17.6	-0.8	-8.2	0.8
CCc1c(C(=O)c2ccccc2)oc2ccc3c(C)cc(=O)oc3c12	-6.3	0.2	41.3*	0.2
O=C(O)CCCN1C(=O)CSC1=S	0.1	1.8	57.3*	-0.1
O=C1NC(c2ccccc2Cl)=N/C1=C/c1cccc(Cl)c1	-1.4	0.5	-29.7	0.1
Oc1ccc(CCNc2ccnc(Nc3cnccn3)n2)cc1	12.3	-0.2	4.0	0.4
CCCOC(=O)Nc1ccc(OC(=O)CC)cc1	3.2	0.0	-44.9	0.1
O=C(CCc1ccccc1)Nc1cc([N+](=O)[O-])ccc1F	16.7	0.3	61.1*	-0.6
Cc1ccc(Nc2c(-c3ccccc3)c(=O)c2=O)cc1F	9.5	-1.6	35.3*	0.0
CC(N)C(=O)Nc1ccccc1-c1ccccc1 (stereo not drawn)	7.0	-0.1	2.0	0.0
c1ccc(-n2cnc3c(Nc4ccc5c(c4)OCO5)nc(Nc4ccc5ncccc5c4)nc32)cc1	-6.1	0.3	12.2	7.1*
CC(=O)NC1=C(N(C)C)C(=O)c2ccccc2C1=O	-3.9	0.0	-4.6	-0.1
O=Nc1onc(-c2ccc([N+](=O)[O-])cc2)c1NO	-12.1	1.2	10.0	-0.2
COc1ccc(/C=C/C(=O)NCc2ccccn2)cc1	-10.4	-0.3	-21.6	-0.1
CCOC(=O)c1ccc2c(c1)sc1nc(-c3ccccc3)cn12	4.3	-6.2	53.7*	-0.1
CCCCCOC(=O)C1=C(C)N(C)C(=O)NC1c1ccccc1I (stereo not drawn)	-7.2	0.9	4.8	-0.1
OC(CNC1CCCC1)COc1ccc(OCC(O)CNC2CCCC2)cc1 (stereo not drawn)	5.1	3.0	8.5	-0.1
CCOC(=O)C(=CNc1ccccc1[N+](=O)[O-])C(=O)OCC	4.1	-0.1	4.9	0.2
Oc1ccc(/C=N/Nc2ncc(C(F)(F)F)cc2Cl)c(O)c1O	65.7*	2.0	7.1	-1.2
O=C(NC1CCCC1)c1ccc2nc(-c3ccccc3)c(-c3ccccc3)nc2c1	-7.6	-0.8	-2.9	0.1
COc1ccc(Br)cc1C1C(C#N)=C(N)Oc2cc3c(cc21)OCO3 (stereo not drawn)	-13.6	-0.2	47.4*	0.0
CCOCCOC(=O)C1=C(C)NC(=O)CC1c1ccccc1OCC (stereo not drawn)	-8.7	-1.4	2.7	0.9
SMILES	MITF primary	GPR151 ag	TEAD-YAP inh	FBW7 activator
Cc1ccc2c(c1)NC(=O)C(CC(=O)NCCc1ccc(S(N)(=O)=O)cc1)O2 (stereo not drawn)	-1.1	-0.5	-3.8	-0.3
C/C(=N\N=c1/sc2ccccc2n1C)c1ccc(N2CCOCC2)cc1	-6.1	2.7	-8.3	0.1
COC(=O)N/N=C(\C)c1ccccc1OC	15.4	-0.3	12.2	0.6
CC(=O)Nc1ccc(Nc2nc3ccccc3n3nnnc23)cc1	4.6	0.0	37.7*	-0.1
Cc1ccsc1/C=N/Nc1cccc(C(=O)O)c1	1.5	-5.9	47.5*	-0.3
COc1cc(Nc2cc(C)nc(Nc3ccccc3)n2)cc(OC)c1OC	2.2	0.9	46.9*	-0.1
CCn1c(C(=O)N2CCN(c3ccccc3)CC2)cc2sccc21	-5.2	0.2	-2.1	-0.2
COc1ccc(OCc2cc(C(=O)N3CCCCC3CO)no2)c(Cl)c1 (stereo not drawn)	8.6	1.4	-42.1	0.0
CN(C)c1ccc(-c2cnc3ccc(NCc4ccc5c(c4)OCO5)nn23)cc1	7.5	-0.4	54.6*	0.0
COc1ccc2[nH]c3c(=O)n(CCC(=O)NC4CCCCC4)c(=S)[nH]c3c2c1	-2.1	4.6	-21.1	0.1
CCOc1ccc(-c2[nH]ncc2C=O)cc1Cl	2.8	-0.7	-13.8	-0.3
CC(C)OC(=O)c1c(NC(=O)c2cc3n(n2)C(C(F)(F)F)CC(c2ccc(Cl)cc2)N3)sc2c1CCCC2 (stereo not drawn)	-8.9	-0.8	-4.6	0.0
CC(CS(=O)(=O)c1ccc2ccccc2c1)N1CCCCC1 (stereo not drawn)	-6.2	0.8	33.1*	0.3
CC(C)c1ccccc1NC(=O)CCc1csc(NC(=O)c2ccc(F)cc2)n1	1.2	0.6	23.3	0.1
COc1ccc(N2CCN(C/C=C/c3ccccc3[N+](=O)[O-])CC2)cc1	14.7	-0.3	2.5	-0.1
CC(C)OC(=O)c1c(-c2ccc(Br)cc2)csc1NC(=O)/C=C/C(=O)O	2.2	1.7	36.0*	0.1
c1cc(-n2cnc3c(NC4CC4)nc(N4CCOCC4)nc32)cs1	-1.0	-0.8	56.1*	0.0
O=C(NC1CC1)c1ccnc(NCc2cccnc2)c1	0.7	0.1	2.0	0.0
CCCCC(=O)Nc1ccc(-c2nc3cccnc3s2)cc1	4.3	-1.5	7.3	0.2
Cc1nc2c(c(=O)[nH]1)CN(C(=O)C1(c3ccc(Cl)cc3)CCC1)CC2	4.6	2.1	-4.1	0.1
CC(=O)Oc1ccc(-c2cnc3ccccc3n2)cc1	5.8	-7.9	40.2*	0.1
C/C(=N\Nc1nc2ccccc2s1)c1ccc(F)cc1	1.5	1.2	33.8*	-0.1
Oc1c(CN2CCN(c3cccc(C(F)(F)F)c3)CC2)cc(Br)c2cccnc12	0.7	-0.3	37.4*	-1.1
COc1ccc(S(=O)(=O)N2CCN(Cc3ccccc3Br)CC2)cc1	17.9	-0.8	4.3	0.2
COc1ccc(-c2cc(O)c3c(C)oc(C)c3c(=O)c2)cc1	0.7	0.4	4.3	-0.3
SMILES	MITF primary	GPR151 ag	TEAD-YAP inh	FBW7 activator
O=C(O)c1cccc(COc2ccc(CO)cc2Br)c1	7.0	-12.6	84.5*	0.1
COc1ccccc1C(=O)Nc1ccc(-c2nnn(CC(=O)Nc3cc(C)on3)n2)cc1	16.8	-0.2	9.1	0.2
CNC(=O)c1ccnc(Nc2cc(Nc3ccccc3C(=O)NC)c(C(F)(F)F)cn2)c1	0.9	-1.1	85.2*	0.3
O=C1NC(=O)N(c2ccccc2)C(=O)/C1=C\c1ccc(I)o1	74.4*	0.6	-2.7	-0.4
O=C(Nc1cccc(F)c1)NC1(C(=O)NCc2cccs2)CCCCC1	-7.5	-0.5	-3.4	0.6
CC(=O)Oc1cc(OC(C)=O)c2c(=O)c(-c3ccc4c(c3)OCCCO4)coc2c1	3.4	-0.5	69.5*	0.0
CC(=O)NC(=O)c1cc2c(ccc3ccccc32)oc1=Nc1ccc(F)cc1	1.4	0.2	-6.9	-0.1
O=C(O)C1CCCCC1C(=O)Nc1nncs1 (stereo not drawn)	-7.7	-0.3	-2.3	-0.1
